According to PubChem BioAssay (Tox21):
Records with an inconclusive call do not appear. Calls of active or inactive are those of the source. Unless noted, calls come from the whole dose curve.

Experiments:
[1] = Nuclear factor erythroid 2-related factor 2/antioxidant responsive element (Nrf2/ARE) small molecule agonists: luciferase reporter gene qHTS assay in human keratinocytes (AID 1919969); note: nearly all actives have a fitted effect of over 35% in size
[2] = target: Gonadotropin-releasing hormone receptor (Homo sapiens) (UniProt P30968); assay: Human gonadotropin-releasing hormone receptor (GnRHR) small molecule agonists, calcium flux assay in GnRHR-HEK293 cells (AID 1920063); note: nearly all actives have a fitted effect of over 35% in size
Gonadotropin-releasing hormone receptor (Homo sapiens), sequence (P30968 whole entry, looked up): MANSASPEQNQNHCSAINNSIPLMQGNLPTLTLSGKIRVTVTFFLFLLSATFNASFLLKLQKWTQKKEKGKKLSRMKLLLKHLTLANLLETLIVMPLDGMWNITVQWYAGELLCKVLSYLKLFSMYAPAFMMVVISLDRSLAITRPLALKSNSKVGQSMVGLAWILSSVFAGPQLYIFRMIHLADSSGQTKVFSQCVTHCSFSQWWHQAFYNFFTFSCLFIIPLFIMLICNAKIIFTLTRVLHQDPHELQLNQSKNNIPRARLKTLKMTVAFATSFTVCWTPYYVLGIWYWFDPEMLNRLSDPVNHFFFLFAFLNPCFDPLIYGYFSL
Outline: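 Tox21-format agonist screen using human GnRHR-expressing HEK293 cells and a fluorescent calcium dye; kinetic 3-min fluorescence reading after compound addition, 15-point concentration series run in triplicate.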

[3] = target: KiSS-1 receptor (Homo sapiens) (UniProt Q969F8); assay: Human kisspeptin (KISS1R) small molecule agonists, calcium flux assay in KISS1R-HEK293 cells (AID 1920064; active = well fitted activation curve with a large enough effect in the repeat runs)
KiSS-1 receptor (Homo sapiens), sequence (Q969F8 whole entry, looked up): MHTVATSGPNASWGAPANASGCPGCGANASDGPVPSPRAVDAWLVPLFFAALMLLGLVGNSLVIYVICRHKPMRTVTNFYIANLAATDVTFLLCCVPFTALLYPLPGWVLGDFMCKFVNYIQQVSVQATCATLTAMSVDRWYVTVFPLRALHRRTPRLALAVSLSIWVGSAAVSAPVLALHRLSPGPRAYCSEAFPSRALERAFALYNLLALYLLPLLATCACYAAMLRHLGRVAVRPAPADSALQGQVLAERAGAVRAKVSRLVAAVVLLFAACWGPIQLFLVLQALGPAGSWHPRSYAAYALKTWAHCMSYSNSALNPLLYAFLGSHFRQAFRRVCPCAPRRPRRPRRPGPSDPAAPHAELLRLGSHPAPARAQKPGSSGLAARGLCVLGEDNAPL
Outline: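 Intracellular calcium mobilization in KISS1R-HEK293 cells was recorded by fluorescence (Ex/Em 480/540) for 3 min following compound addition to cells pre-loaded 1 h with calcium dye.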

[4] = G protein-coupled receptor (GPCR) small molecule agonists, calcium flux assay: HEK293 wild type cell line counter screen (AID 1920065)
Outline: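 In this agonist-mode screen, ATP is the positive control and DMSO the vehicle. Cells grow 18 h before a 1 h dye incubation at 37 C; signal is taken at Ex/Em 480/540 over 3 min.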

[5] = p53 small molecule agonists, cell-based qHTS assay with human liver microsomes (AID 1963577);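 note: p53 response element beta-lactamase reporter cells with liver microsomes plus NADPH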
Outline: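 16 h, 37 C exposure of p53RE-bla cells to compounds with human liver microsomes and NADPH (0.5 mg/mL final each); detection via LiveBLAzer mixture, 2 h dark at room temperature.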

[6] = p53 small molecule agonists, cell-based qHTS assay with rat liver microsomes (AID 1963578)
Outline: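 With rat liver microsomes and NADPH present (0.5 mg/mL final each), p53RE-bla cells are treated with compound for 16 h at 37 C. LiveBLAzer detection mixture is then applied for 2 h at room temperature in the dark.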

[7] = p53 small molecule agonists, cell-based qHTS assay with human liver microsomes: qHTS cell viability counter screen (AID 1963579); note: nearly all actives have a fitted effect of over 45% in size
Outline: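 In this multiplexed counter screen, the reporter plates were subsequently treated with CellTiter-Glo so that cell viability, reflected by luminescence, could be recorded for p53RE-bla cells dosed 16 h with compounds under microsomal activation (HLM and NADPH).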

[8] = p53 small molecule agonists, cell-based qHTS assay with rat liver microsomes: qHTS cell viability counter screen (AID 1963580); note: nearly all actives have a fitted effect of over 45% in size
Outline: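 Intracellular ATP, by CellTiter-Glo luminescence, defines viability. HCT-116 p53RE-bla cells, 4,000 per well, were compound-treated in the presence of rat liver microsomes and NADPH for 16 h at 37 C.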

[9] = p53 small molecule agonists, cell-based qHTS assay: qHTS cell viability counter screen (AID 1963581); note: nearly all actives have a fitted effect of over 45% in size
Outline: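 Compounds are pinned onto HCT-116 p53RE-bla cells and left 16 h at 37 C. Following the reporter FRET read, ATP is quantified by CellTiter-Glo luminescence after 30 min at room temperature.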

[10] = p53 small molecule agonists, cell-based qHTS assay (AID 1963582; active = well fitted activation curve with a large enough effect in the signal ratio in the repeat runs, not every such curve was filed as active; the % refers to the signal ratio)
Outline: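 Agonist activity was scored from beta-lactamase FRET fluorescence in p53RE-bla cells treated 16 h at 37 C with compounds in DMSO, substrate incubation being 2 h at room temperature.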

[11] = target: 5-hydroxytryptamine receptor 2A (Homo sapiens) (UniProt P28223); assay: 5-hydroxytryptamine receptor 2A (HTR2A) small molecule antagonists, cell-based qHTS assay (AID 1963586); note: nearly all actives have a fitted effect of over 45% in size
5-hydroxytryptamine receptor 2A (Homo sapiens), sequence (P28223 whole entry, looked up): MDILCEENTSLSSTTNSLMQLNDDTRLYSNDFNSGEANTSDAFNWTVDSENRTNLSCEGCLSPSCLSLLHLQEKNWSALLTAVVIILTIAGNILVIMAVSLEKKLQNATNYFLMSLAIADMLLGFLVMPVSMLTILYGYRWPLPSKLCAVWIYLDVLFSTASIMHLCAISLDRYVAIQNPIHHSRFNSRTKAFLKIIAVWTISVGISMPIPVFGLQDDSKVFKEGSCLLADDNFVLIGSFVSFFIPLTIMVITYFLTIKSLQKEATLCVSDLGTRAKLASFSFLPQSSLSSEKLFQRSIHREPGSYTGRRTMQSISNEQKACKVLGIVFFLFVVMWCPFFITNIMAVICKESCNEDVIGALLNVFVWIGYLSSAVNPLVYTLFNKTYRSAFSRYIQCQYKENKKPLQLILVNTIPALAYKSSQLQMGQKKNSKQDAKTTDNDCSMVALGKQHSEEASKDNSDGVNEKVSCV
Outline: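 Antagonist-mode intracellular calcium assay: DOI (4 nM) added after 5 min compound pre-incubation at room temperature to dye-loaded HTR2A-CHO cells. Fluorescence followed for 3 min, sampled every second.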

[12] = target: 5-hydroxytryptamine receptor 2A (Homo sapiens) (UniProt P28223); assay: 5-hydroxytryptamine receptor 2A (HTR2A) small molecule agonists, cell-based qHTS assay (AID 1963587); note: nearly all actives have a fitted effect of over 30% in size
Outline: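 Kinetic calcium-flux fluorescence (2 min, 1 sec intervals) after compound addition in agonist mode. HTR2A-CHO cells were cultured 18 h, then dye-loaded 1 h at 37 C.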

[13] = target: Muscarinic acetylcholine receptor M1 (Homo sapiens) (UniProt P11229); assay: Cholinergic receptor muscarinic 1 (CHRM1) small molecule antagonists, cell-based qHTS assay (AID 1963588); note: nearly all actives have a fitted effect of over 40% in size
Muscarinic acetylcholine receptor M1 (Homo sapiens), sequence (P11229 whole entry, looked up): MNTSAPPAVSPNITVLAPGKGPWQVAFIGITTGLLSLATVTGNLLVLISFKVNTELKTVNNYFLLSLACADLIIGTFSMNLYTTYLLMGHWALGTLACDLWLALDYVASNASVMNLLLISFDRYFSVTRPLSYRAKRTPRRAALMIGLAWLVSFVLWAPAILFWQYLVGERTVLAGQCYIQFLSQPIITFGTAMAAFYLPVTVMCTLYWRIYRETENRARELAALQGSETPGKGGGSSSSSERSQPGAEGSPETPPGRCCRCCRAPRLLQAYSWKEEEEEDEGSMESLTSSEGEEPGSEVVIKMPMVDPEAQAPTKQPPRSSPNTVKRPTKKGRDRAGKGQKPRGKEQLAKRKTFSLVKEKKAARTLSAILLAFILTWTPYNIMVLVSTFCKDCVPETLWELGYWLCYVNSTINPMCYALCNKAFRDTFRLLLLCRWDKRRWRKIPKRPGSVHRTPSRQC
Outline: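 CHRM1-CHO calcium-flux assay, antagonist mode. Cells were seeded 18 h, dye-loaded 1 h at 37 C and given compound for 5 min at RT, then acetylcholine was added at 50nM. FDSS fluorescence was read 3 min; 15 concentrations, three runs.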

[14] = target: Muscarinic acetylcholine receptor M1 (Homo sapiens) (UniProt P11229); assay: Cholinergic receptor muscarinic 1 (CHRM1) small molecule agonists, cell-based qHTS assay (AID 1963589); note: nearly all actives have a fitted effect of over 35% in size
Outline: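 Stable CHRM1-CHO cells (human receptor) were incubated 18 h, dye-loaded for 1 h at 37 C and exposed to test compounds for agonist activity, with calcium-dependent fluorescence followed kinetically.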

[15] = cAMP Responsive Elements (CRE) small molecule agonists, cell-based qHTS assay (AID 1963590)
Outline: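 FRET-based beta-lactamase readout (LiveBLAzer B/G, 2 h RT) quantified CRE activation in HEK 293T CRE-bla cells after 3 h treatment with DMSO-dissolved compounds.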

[16] = cAMP Responsive Elements (CRE) small molecule antagonists, cell-based qHTS assay (AID 1963591; active = well fitted inhibition curve with a large enough effect in the signal ratio in the repeat runs, not every such curve was filed as active; the % refers to the signal ratio)
Outline: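 qHTS in CRE-bla HEK 293T cells: compound in DMSO, then 0.25 uM NKH477 (final), 3 h at 37 °C/5% CO2; beta-lactamase FRET read-out after 2 h substrate incubation.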

[17] = target: Beta-2 adrenergic receptor (Homo sapiens) (UniProt P07550); assay: Adrenergic beta2 receptor (ADRB2) small molecule antagonists, cell-based qHTS assay (AID 1963592); note: series mostly up to about 92 µM; nearly all actives have a fitted effect of over 50% in size
Beta-2 adrenergic receptor (Homo sapiens), sequence (P07550 whole entry, looked up): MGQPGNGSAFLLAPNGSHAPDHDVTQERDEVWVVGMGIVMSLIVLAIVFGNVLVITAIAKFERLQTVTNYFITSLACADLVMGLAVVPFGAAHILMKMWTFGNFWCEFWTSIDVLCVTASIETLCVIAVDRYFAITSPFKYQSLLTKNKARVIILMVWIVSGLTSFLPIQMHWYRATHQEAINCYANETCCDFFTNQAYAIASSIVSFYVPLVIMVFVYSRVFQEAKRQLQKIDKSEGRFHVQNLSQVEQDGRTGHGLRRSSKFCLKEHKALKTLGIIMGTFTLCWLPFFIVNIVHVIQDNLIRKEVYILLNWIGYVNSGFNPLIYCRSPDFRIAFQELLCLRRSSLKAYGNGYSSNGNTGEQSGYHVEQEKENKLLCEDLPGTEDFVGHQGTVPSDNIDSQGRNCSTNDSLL
Outline: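 Cells (CHO, stable ADRB2 overexpression) incubated 18-20hr at 37C; compounds added from DMSO; agonist mix (1nM isoproterenol, 100uM IBMX, 25uM Ro-20-1724) added; 0.5hr RT; d2-cAMP and anti-cAMP-cryptate added; 1hr RT; 665/615 nm read.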

[18] = target: Beta-2 adrenergic receptor (Homo sapiens) (UniProt P07550); assay: Adrenergic beta2 receptor (ADRB2) small molecule agonists, cell-based qHTS assay (AID 1963593);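 note: CHO cells stably overexpressing human ADRB2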
Outline: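 CHO cells stably over-expressing ADRB2 were plated overnight at 37C, then dosed with compounds plus a stimulation mix containing 100uM IBMX and 25uM Ro-20-1724 for 0.5hr at room temperature. cAMP was measured by HTRF competition, 1hr.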

[19] = target: D(2) dopamine receptor (Homo sapiens) (UniProt P14416); assay: Dopamine D2 receptor (DRD2) small molecule agonists, cell-based qHTS assay (AID 1963594); note: nearly all actives have a fitted effect of over 35% in size
D(2) dopamine receptor (Homo sapiens), sequence (P14416 whole entry, looked up): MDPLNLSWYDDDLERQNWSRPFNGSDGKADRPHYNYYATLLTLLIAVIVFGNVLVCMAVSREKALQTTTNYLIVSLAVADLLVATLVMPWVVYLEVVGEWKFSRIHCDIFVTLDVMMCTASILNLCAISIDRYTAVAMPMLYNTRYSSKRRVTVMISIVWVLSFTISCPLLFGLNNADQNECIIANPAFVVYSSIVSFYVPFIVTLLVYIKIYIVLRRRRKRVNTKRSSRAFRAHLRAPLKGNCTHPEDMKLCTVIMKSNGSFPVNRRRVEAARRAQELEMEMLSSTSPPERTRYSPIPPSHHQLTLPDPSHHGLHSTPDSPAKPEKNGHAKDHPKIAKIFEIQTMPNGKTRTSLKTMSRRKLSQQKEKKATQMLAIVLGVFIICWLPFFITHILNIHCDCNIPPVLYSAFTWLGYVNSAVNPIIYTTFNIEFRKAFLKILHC
Outline: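 cAMP accumulation in DRD2-HEK293 cells measured by HTRF after 1 h detection; compounds added 10 min before NKH477 (200nM […]) forskolin-analogue stimulation, 30 min at room temperature, with Ro20-1724 present at 0.1 mM final.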

[20] = target: D(2) dopamine receptor (Homo sapiens) (UniProt P14416); assay: Dopamine D2 receptor (DRD2) small molecule antagonists, cell-based qHTS assay (AID 1963595; active = well fitted inhibition curve with a large enough effect in the signal ratio in the repeat runs, with a control signal flat; the % refers to the signal ratio)
Outline: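 DRD2-HEK293; 0.1 mM Ro20-1724; cpd 10 min RT; NKH477 200 nM + quinpirole 12 nM, 30 min RT; HTRF cAMP (cAMP-d2/anti-cAMP cryptate), 665/620 nm ratio after 1 h.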

Measured: Potency

CCOC(OCC)C(=O)c1ccccc1
inactive: all assays above

CC(C)(C)CC(C)(C)c1ccc(O)c(-n2nc3ccccc3n2)c1
inactive: all assays above

CCCCCCCCO[C@@H]1O[C@H](CO)[C@@H](O)[C@H](O)[C@H]1O
not listed: [20]
inactive: all other assays above

C[CH2][Ge]([Cl])([CH2]C)[CH2]C
not listed: [15] | [18]
inactive: all other assays above

Cn1ccnc1
not listed: [18]
inactive: all other assays above

CC(C)C(=O)C(C)C
inactive: all assays above
